Inconclusive results are not listed. Activity calls are given as the source filed them. Unless noted, calls follow the shape of the dose curve; as a rule, active = well fitted curve in the direction sought with a large enough effect; inconclusive = small, poorly fitted or top-dose-only effect, or another doubt; inactive = no such curve, though single readings can be large; an effect the other way counts as inactive or inconclusive. Some results are limits rather than exact numbers.

For experiment [1], the target named is Lysosomal acid glucosylceramidase (Homo sapiens) (UniProt P04062). As to the kind of experiment: Glucocerebrosidase-p2 (AID 348; in the data active = potency below about 10 µM; also: potency is read from the fitted curve at half-maximal effect). To be noted: purified GBA, blue fluorogenic substrate, 40 min. In outline: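 Compounds titrated from 0.6 nM upwards against 0.2 nM enzyme in pH 5.9 citric acid/KH2PO4, taurocholate, tween-20; blue fluorogenic substrate 80 uM, 40 min room temperature, stopped and read Ex 365/Em 440 for AC50.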
Sequence of Lysosomal acid glucosylceramidase (Homo sapiens) (P04062 whole entry, looked up): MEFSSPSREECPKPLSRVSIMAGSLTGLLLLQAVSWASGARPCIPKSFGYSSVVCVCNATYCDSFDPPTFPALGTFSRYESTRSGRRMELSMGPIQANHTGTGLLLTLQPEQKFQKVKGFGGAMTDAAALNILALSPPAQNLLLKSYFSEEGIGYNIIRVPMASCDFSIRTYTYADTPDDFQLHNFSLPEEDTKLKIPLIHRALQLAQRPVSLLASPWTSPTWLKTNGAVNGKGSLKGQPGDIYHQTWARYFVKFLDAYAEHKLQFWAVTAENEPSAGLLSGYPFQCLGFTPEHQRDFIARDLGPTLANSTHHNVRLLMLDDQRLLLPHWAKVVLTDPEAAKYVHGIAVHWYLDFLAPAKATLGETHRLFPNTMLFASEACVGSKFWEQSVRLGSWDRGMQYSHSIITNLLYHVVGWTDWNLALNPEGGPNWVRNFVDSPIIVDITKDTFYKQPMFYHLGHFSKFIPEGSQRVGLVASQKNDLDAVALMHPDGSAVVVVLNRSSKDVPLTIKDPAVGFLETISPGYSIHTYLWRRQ

The nature of experiment [2]: AP1 Signaling Pathway (AID 357; active = well fitted curve in either direction with a large enough effect, not every such curve was filed as active; also: % is scaled to controls: 0 for no effect and ±100 for the full control effect). To be noted: ME-180 AP-1-bla reporter, EGF-induced, beta-lactamase ratio, 5 h; at 7.69 µM (top of the series) unless noted. The method, boiled down: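 ME-180 cells with beta-lactamase reporter under AP-1 response element, stimulated with EC50 EGF; compounds tested in titration series, 5 h at 37 °C. CCF4 substrate added 2.5 h at room temperature; 460/530 nm emission ratio gave %activity and AC50.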

The nature of experiment [3]: NFAT Signaling Pathway (AID 444; active = well fitted curve in either direction with a large enough effect, not every such curve was filed as active;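 also: carbachol stimulus at about its EC50 of 1 µM final; % is scaled to controls: 0 for no effect and ±100 for the full control effect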). To be noted: Jurkat NFAT-bla M1, carbachol, beta-lactamase ratio, 5 h; at 7.69 µM (top of the series) unless noted. In outline: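 Read-out: CCF4 FRET ratio (460 nm/530 nm) after 1 h RT dye loading, used for %activity and AC50 from titration series. Cells: Jurkat NFAT-β-lactamase/M1 line, treated with compound plus 1 uM carbachol for 5 h, 37 °C.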

A short description of experiment [4]: Stat Signaling Pathway (AID 446; active = well fitted curve in either direction with a large enough effect, not every such curve was filed as active;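 also: ME-180 cervical cancer cells given 40 pM IL-6 alongside compound; SIE-controlled beta-lactamase reporter measured as 460/530 nm FRET emission ratio; % is scaled to controls: 0 for no effect and ±100 for the full control effect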). To be noted: ME-180 (cervical carcinoma) SIE beta-lactamase reporter, IL-6 stimulated, 5 h; at 7.69 µM (top of the series) unless noted. The method, boiled down:
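ME-180 cells carrying a SIE-driven beta-lactamase reporter are stimulated with 40 pM IL-6 for 5 h at 37C in the presence of compound. The 460/530 nm FRET substrate ratio is read after 2.5 h at RT. Data are normalised to 300 pM IL-6 and to 125 nM JAK inhibitor controls.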

Experiment [5] has as its target Glucocorticoid receptor (Homo sapiens) (UniProt P04150). As to the kind of experiment: GR-GFP Redistribution (AID 450;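 active = compounds whose dose series gives a full or clear partial fitted curve of increased nuclear translocation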; also: potency is read from the fitted curve at half-maximal effect). To be noted: U2OS GR-GFP nuclear translocation, laser cytometry, 2 h.
For experiment [6] the target is unchanged. As to the kind of experiment: GR-EFC Redistribution (AID 451; calls by dose curve; also: potency is read from the fitted curve at half-maximal effect). To be noted: CHO-K1 GR-EFC translocation, beta-gal luminescence, 2 h. In outline: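 Translocation of GR-ED fusion to nuclear EA restores b-gal, read by luminescence after 1 h room-temperature detection. Engineered CHO-K1 biosensor cells, 1,000/well, exposed 2 h at 37 C to titrations up to 46 uM final.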

Experiment [7] deals with Mitogen-activated protein kinase 10 (Mus musculus) (UniProt Q61831). As to the kind of experiment: JNK3 AlphaScreen Assay (AID 530; active = well fitted curve in either direction with a large enough effect, not every such curve was filed as active;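 also: kinase came from lysate of stimulated human HepG2 cells; signal reports phosphorylation of biotinylated GST-cJun 1-79 at Ser73 with 10 µM ATP; % is scaled to controls: 0 for no effect and ±100 for the full control effect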). To be noted: JNK3 lysate, c-Jun phosphorylation; series mostly up to 57.1 µM. In outline: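 Room-temperature AlphaScreen kinase assay; pre-activated HepG2 lysate as JNK3 source, biotin-GST-cJun(1-79) substrate, 10 uM ATP, compound 15 min preincubation.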

For experiment [8], the target named is 3',5'-cyclic-AMP phosphodiesterase 4B (Homo sapiens) (UniProt Q07343). As to the kind of experiment: qHTS Assay for Inhibitors of PDE-IV (AID 607; active = well fitted activation curve with a large enough effect in the main read-out, with a control signal flat, not every such curve was filed as active; also: % of control where 0% means no effect). To be noted: HEK293 ACTOne CNG channel cells, membrane potential fluorescence; series mostly up to 22.9 µM. In outline:
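HEK293 ACTOne cells with CNG channel (1000/well), endogenous PDE4; membrane potential dye, compounds up to 22.9 uM final. Fluorescence Ex 535/Em 590; RO 20-1724 (100 uM final) as reference.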
Background: In qHTS, concentration-response curves come from the screen itself.

Experiment [9] deals with Cytochrome P450 3A4 (Homo sapiens) (UniProt P08684). As to the kind of experiment: qHTS Assay for Activators of Cytochrome P450 3A4 (AID 885). Also: nearly all actives have a fitted effect of over 65% in size. To be noted: recombinant CYP3A4, Luciferin-PPXE luminescence, 60 min; series mostly up to 57.1 µM. The method, boiled down: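 Human CYP3A4 (20 nM) with Luciferin-PPXE at 25 uM (its KM) in 200 mM KPO4; 10 min compound preincubation, then NADPH regeneration and 60 min reaction at RT. Luciferin read by luminescence; normalized to 57 uM ketoconazole full inhibition.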
Sequence of Cytochrome P450 3A4 (Homo sapiens) (P08684 whole entry, looked up): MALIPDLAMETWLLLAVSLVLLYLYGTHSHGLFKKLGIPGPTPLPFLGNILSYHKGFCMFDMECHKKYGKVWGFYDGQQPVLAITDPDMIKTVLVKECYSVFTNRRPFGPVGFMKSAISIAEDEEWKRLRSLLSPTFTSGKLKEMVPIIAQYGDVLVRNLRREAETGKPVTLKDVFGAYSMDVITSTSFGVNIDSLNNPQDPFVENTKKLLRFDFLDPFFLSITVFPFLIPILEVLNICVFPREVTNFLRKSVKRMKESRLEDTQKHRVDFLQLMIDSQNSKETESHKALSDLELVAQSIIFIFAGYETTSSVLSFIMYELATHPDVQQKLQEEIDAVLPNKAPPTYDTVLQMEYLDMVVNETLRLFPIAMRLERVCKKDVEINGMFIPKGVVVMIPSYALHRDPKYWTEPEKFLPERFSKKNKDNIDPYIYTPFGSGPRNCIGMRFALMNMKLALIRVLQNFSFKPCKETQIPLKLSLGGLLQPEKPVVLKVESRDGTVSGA

Experiment [10] can be described thus: qHTS Assay for Lipid Storage Modulators (AID 1519; calls by dose curve). To be noted: Drosophila S3 cells, BODIPY lipid droplet/cell ratio, laser cytometry, cells loaded with oleic acid; for activity change, negative = inhibition: at 57.5 µM (top of the series). In outline: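 Cells seeded at 5,000 per well were treated with compounds over a concentration series and loaded with oleic acid (400 uM, as added). Lipid droplet fluorescence (488 nm excitation, 500-530 nm channel) was read by laser-scanning cytometry and normalized to 20 uM Triacsin C.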

Experiment [11] concerns the target Dual specificity protein kinase CLK4 (Homo sapiens) (UniProt Q9HAZ1). As to the kind of experiment: qHTS Assay for Inhibitors of CDC-like Kinase 4 (Kinase-Glo Assay) (AID 1770). Also: nearly all actives have a fitted effect of over 65% in size. Also: potency is read from the fitted curve at half-maximal effect. To be noted: recombinant Clk4, Kinase-Glo ATP depletion luminescence; series mostly up to 66.7 µM. The method, boiled down:
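Readout: Kinase-Glo luminescence from ATP left after a 4.5 h room-temperature reaction of 25 nM Clk4 with 100 uM RS peptide and 1 uM ATP (final). Buffer: 25 mM Tris pH 7.5, 10 mM MgCl2.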

For experiment [12] the target is unchanged. As to the kind of experiment: qHTS Assay for Inhibitors of CDC-like Kinase 4 (ADP-Glo Assay) (AID 1771). Also: nearly all actives have a fitted effect of over 70% in size. Also: potency is read from the fitted curve at half-maximal effect. To be noted: recombinant CLK4, ADP-Glo luminescence; series mostly up to 80 µM. The method, boiled down:
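Kinase reaction: Clk4 at 25 nM, RS repeat peptide substrate at 100 uM, ATP at 1 uM, 1 hr, room temperature. Product ADP detected as luciferase signal via ADP-Glo.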

The target in experiment [13] is Ubiquitin carboxyl-terminal hydrolase 1 (Homo sapiens) (UniProt O94782). As to the kind of experiment: Inhibitors of USP1/UAF1: Pilot qHTS (AID 504865).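 Also: rhodamine fluorescence freed from ubiquitin-rhodamine substrate followed over time; top concentration of the series differs between compounds; % is scaled to controls: 0 for no effect and ±100 for the full control effect; nearly all actives have a fitted effect of over 35% in size.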 To be noted: purified USP1/UAF1, Ub-rhodamine cleavage fluorescence; series mostly up to 54.9 µM. The method, boiled down: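 1nM USP1/UAF1 + cpd, 15 min RT; start w/ Ub-Rho 150nM final; kinetic FL 480/540 nm, 6 reads q60 s. Buffer 50mM HEPES pH 7.8, 0.5mM EDTA, 1mM TCEP, 0.01% Tween-20, 0.1 mg/ml BSA.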
Sequence of Ubiquitin carboxyl-terminal hydrolase 1 (Homo sapiens) (O94782 whole entry, looked up): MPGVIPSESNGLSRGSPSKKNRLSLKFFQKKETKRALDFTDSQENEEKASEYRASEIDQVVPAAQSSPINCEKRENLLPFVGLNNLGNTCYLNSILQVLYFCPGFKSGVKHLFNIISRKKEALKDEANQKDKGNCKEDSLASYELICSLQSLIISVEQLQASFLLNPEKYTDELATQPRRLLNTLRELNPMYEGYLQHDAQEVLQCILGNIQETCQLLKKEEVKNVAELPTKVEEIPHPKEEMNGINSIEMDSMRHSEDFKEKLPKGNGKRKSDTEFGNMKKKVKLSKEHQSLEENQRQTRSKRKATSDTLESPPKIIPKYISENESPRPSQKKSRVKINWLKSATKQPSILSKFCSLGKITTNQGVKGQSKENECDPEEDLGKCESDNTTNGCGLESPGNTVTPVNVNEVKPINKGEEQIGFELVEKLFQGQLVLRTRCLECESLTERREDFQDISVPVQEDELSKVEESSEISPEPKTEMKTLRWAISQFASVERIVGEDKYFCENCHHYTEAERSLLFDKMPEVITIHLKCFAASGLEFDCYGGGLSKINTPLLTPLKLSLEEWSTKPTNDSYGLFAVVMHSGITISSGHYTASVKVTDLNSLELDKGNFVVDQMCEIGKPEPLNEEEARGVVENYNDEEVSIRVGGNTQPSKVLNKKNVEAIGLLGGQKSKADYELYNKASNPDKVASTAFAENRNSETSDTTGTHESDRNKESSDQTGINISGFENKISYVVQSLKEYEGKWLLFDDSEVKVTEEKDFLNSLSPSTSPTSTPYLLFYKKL

A short description of experiment [14]: Primary qHTS for small molecule stabilizers of the endoplasmic reticulum resident proteome: Secreted ER Calcium Modulated Protein (SERCaMP) assay (AID 1508630). Also: % is scaled to controls: 0 for no effect and ±100 for the full control effect. To be noted: SH-SY5Y GLuc-SERCaMP (Gaussia luciferase released on ER calcium loss) secretion, thapsigargin, luminescence; series mostly up to 38.4 µM. In outline:
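GLuc-SERCaMP-expressing SH-SY5Y cells, pretreated 16 h with compound, are challenged with thapsigargin to empty ER calcium stores; after 4 h, coelenterazine is added directly to the medium and luminescence is imaged.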

For experiment [15], the target named is Cytochrome P450 1A2 (Homo sapiens) (UniProt P05177). As to the kind of experiment: p450-cyp1a2 (AID 410; calls by dose curve; also: potency is read from the fitted curve at half-maximal effect). To be noted: recombinant CYP1A2, luciferin-ME demethylation, luminescence; series mostly up to 57 µM. The method, boiled down: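 Inhibition was calculated relative to 57 uM furafylline (full inhibition). The reaction used human CYP1A2 at 20nM with Luciferin-ME at its Km, 100uM, driven by an NADPH-regenerating system for 60 min at room temperature.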
Sequence of Cytochrome P450 1A2 (Homo sapiens) (P05177 whole entry, looked up): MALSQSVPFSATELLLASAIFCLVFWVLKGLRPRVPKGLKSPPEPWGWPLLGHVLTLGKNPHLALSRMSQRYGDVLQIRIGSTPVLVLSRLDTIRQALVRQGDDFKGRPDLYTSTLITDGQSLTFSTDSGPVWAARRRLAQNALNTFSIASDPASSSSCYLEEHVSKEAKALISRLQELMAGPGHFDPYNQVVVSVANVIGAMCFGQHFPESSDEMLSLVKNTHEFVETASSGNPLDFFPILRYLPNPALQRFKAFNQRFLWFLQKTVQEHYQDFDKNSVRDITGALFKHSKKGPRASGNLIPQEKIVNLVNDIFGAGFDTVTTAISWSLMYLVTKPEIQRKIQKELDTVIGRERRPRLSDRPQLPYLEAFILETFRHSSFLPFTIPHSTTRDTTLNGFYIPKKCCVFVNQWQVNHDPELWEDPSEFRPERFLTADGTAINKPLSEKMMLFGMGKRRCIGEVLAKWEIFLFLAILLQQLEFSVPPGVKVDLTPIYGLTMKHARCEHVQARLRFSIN

[16] abbreviates: measured here: cell count channel max response.
The mark [17] stands for this setting: measured here: lipid channel max response.

Sequence of 3',5'-cyclic-AMP phosphodiesterase 4B (Homo sapiens) (Q07343 whole entry, looked up): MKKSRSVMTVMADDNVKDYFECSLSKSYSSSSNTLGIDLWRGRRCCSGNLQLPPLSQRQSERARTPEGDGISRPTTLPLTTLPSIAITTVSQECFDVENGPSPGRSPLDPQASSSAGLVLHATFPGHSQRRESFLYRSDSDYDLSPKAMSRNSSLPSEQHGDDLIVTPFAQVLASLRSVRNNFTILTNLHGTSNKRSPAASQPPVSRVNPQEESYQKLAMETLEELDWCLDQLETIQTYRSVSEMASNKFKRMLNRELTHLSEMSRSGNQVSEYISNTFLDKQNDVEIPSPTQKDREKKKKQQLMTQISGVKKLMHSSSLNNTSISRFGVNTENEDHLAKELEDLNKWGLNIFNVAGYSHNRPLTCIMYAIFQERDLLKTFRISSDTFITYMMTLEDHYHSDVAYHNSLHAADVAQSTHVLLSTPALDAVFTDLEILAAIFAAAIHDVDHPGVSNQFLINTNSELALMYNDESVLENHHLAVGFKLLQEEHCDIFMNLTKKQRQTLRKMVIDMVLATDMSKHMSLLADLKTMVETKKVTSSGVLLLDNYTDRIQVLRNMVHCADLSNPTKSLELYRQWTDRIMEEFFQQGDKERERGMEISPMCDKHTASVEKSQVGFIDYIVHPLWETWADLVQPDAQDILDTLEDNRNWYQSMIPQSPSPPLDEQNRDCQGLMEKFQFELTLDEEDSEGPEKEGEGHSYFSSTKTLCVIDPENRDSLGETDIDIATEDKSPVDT
Sequence of Dual specificity protein kinase CLK4 (Homo sapiens) (Q9HAZ1 whole entry, looked up): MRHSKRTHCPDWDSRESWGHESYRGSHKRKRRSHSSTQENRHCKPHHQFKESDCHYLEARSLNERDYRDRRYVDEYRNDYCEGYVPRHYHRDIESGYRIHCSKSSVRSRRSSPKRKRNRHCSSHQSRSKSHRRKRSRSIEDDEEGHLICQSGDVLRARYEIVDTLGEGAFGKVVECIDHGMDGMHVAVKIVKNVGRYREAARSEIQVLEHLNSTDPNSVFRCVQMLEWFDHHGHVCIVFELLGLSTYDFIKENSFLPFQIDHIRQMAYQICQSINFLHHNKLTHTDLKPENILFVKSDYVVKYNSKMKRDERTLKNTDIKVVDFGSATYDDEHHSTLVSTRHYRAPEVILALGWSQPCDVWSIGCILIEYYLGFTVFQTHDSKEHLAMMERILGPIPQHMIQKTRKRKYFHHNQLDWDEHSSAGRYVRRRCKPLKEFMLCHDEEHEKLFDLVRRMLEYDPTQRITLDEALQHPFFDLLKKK
Sequence of Glucocorticoid receptor (Homo sapiens) (P04150 whole entry, looked up, the tested form may be a part): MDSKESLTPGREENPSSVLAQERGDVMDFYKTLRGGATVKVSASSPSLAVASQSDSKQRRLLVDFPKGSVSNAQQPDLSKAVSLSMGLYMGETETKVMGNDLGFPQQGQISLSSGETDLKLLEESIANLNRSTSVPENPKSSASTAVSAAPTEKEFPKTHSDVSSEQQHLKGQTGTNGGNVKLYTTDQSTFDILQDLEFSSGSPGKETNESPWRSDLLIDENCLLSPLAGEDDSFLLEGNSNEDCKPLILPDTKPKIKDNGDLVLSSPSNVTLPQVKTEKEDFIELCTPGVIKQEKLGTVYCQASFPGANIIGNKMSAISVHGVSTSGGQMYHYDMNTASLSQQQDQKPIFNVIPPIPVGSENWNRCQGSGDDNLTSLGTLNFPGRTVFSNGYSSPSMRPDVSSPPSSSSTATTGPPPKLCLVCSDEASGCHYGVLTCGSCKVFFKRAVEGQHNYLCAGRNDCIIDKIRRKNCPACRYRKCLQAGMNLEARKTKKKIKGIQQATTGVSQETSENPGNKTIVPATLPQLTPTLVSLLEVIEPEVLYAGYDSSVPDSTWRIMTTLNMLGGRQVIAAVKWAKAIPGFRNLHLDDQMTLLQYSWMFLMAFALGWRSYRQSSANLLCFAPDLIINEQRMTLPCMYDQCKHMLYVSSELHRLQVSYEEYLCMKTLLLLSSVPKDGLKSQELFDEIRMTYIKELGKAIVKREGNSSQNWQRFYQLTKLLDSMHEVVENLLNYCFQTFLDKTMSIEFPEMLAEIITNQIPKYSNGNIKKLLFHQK

Consider `NCCn1c(=O)c(CCc2ccccc2)nc2cncnc21`, for which the Potency in experiment [1] was > 11.4 µM (inactive); in experiment [5], > 9.22 µM (inactive); in [6] it was > 46 µM (inactive). The results for the activity change, negative = inhibition in [2], in [3] and in experiment [10] were -1.99% (inactive), -4.68% (inactive) and 4.81% (inactive), respectively. In addition, the activity, negative = inhibition in experiment [4] is -4.77% (inactive). The molecule was called inactive in experiment [7]. Also, the Potency entry in experiment [8], in [9], in experiment [11], in experiment [12], in [13] and in [14] was “inactive” in each case. Besides, the max response in experiment [10] (setting [16]) was found to be 26.7%; in [10] (setting [17]), 29.9%.

Turning to `Cc1cnc(CNc2cc(-c3cccc(NS(C)(=O)=O)c3)ncn2)cn1`, the Potency in [1] is > 11.4 µM (inactive); in experiment [5] it was > 46 µM (inactive); in [6], > 46 µM (inactive); in [11], 25.1 µM (active); in experiment [12], 15.8 µM (active). The activity change, negative = inhibition in experiment [2] was 20.7% (inactive); in [3], -0.447% (inactive); in [10], 5.3% (inactive). Also, the activity, negative = inhibition in [4] is -0.385% (inactive). The result in experiment [7] was inactive. Moreover, the Potency entry in experiment [8], in [13] and in [14] was “inactive” in each case. The figures for the max response in experiment [10] (setting [16]) and in [10] (setting [17]) were 37.3% and 40.2%, respectively.

Consider `COCCn1c(=O)c(-c2cn(C)c3ccccc23)nc2cnc(N3CCOCC3)nc21`, for which the Potency in experiment [1] was > 11.4 µM (inactive); in [5] it was > 9.22 µM (inactive); in experiment [6] it was > 46 µM (inactive). In addition, the activity change, negative = inhibition was -12.3% (inactive) in experiment [2], 5.44% (inactive) in experiment [3] and 4.05% (inactive) in experiment [10]. Moreover, in [4], the activity, negative = inhibition is -11.9% (inactive). For the same molecule, the molecule was classed as inactive in experiment [7]. Besides, the Potency entry in [8], in [11], in experiment [12], in experiment [13] and in experiment [14] was “inactive” in each case. In addition, the results for the max response in experiment [10] (setting [16]) and in experiment [10] (setting [17]) were 6.29% and 8.52%, respectively.

Take `COCCn1c(=O)c(-c2ccc(Cl)cc2)nc2cnc(Nc3ccccc3)nc21`: the Potency in experiment [1] was > 11.4 µM (inactive); in [15], 20 µM (active); in experiment [5] it was > 9.22 µM (inactive); in experiment [6], > 46 µM (inactive). The outcome in experiment [7] was inactive. The Potency entry in experiment [8], in experiment [11], in [12], in experiment [13] and in [14] was “inactive” in each case. Besides, in [10], the activity change, negative = inhibition is 3.97% (inactive). Moreover, the values for the max response in experiment [10] (setting [16]) and in experiment [10] (setting [17]) were 10.8% and 12.1%, respectively.

Consider `Cc1noc(C)c1-c1ccc2ncnc(N3CCN(C)CC3)c2c1`, for which the Potency in [1] is > 11.4 µM (inactive); in experiment [15] it was 12.6 µM (active); in experiment [5] it was > 46 µM (inactive); in experiment [6], > 46 µM (inactive); in experiment [11], 10 µM (active); in experiment [12], 10 µM (active). In addition, the molecule was called inactive in experiment [7]. In addition, the Potency entry in experiment [9], in [13] and in experiment [14] was “inactive” in each case. Further, the activity change, negative = inhibition in [10] is 0.38% (inactive). For the same molecule, the max response in experiment [10] (setting [16]) stood at 21%; in experiment [10] (setting [17]) it was 4.95%.
